Screens deposited in PubChem BioAssay by several laboratories.
Only some compounds are listed: those with a hit (about 4% of all), similar ones and a draw of the others.
FAS TE block: FAS thioesterase domain inhibitors, primary screen, biochemical, fluorescence intensity, uHTS; actives 0.67% (n = 360,000); Fatty acid synthase (Homo sapiens), P49327; inhibition, % at 15 µM; recombinant FAS-TE, OMFH fluorogenic substrate, fluorescence endpoint; AID 602261, 2012;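 active = compounds whose normalised, plate-corrected inhibition of enzyme fluorescence in the single-dose primary screen is 50% or more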
ADAM17 inh: ADAM17 inhibitors, primary screen, biochemical, QFRET. inhibition, % at 6.95 µM. actives 0.83% (n = 370,000). recombinant ADAM17, EDANS/DABCYL FRET peptide cleavage. AID 720648, 2013;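 active = inhibition above the mean of compounds lying between control limits plus 3 SD, set per campaign, cut at about 8.5% in these data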
GRIN3A LBD mod: binders of NR3A ligand-binding domain, primary screen, biophysical, differential scanning fluorimetry, uHTS; Glutamate receptor ionotropic, NMDA 3A (GRIN3A) ligand-binding domain; NR3A LBD differential scanning fluorimetry, Tm shift; 0% = protein alone, 100% = glycine-bound protein; Tm shift relative to glycine control, % at 25 µM; actives 2.5% (n = 340,000); AID 1259313, 2017;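 active = melting temperature shift of at least 10% of the positive control shift, at one fixed dose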
ADAM10 inh: human ADAM10 inhibitors, primary screen, biochemical, QFRET, HTS; Disintegrin and metalloproteinase domain-containing protein 10 (Homo sapiens), O14672; recombinant ADAM10, EDANS/DABCYL FRET peptide cleavage, 3 h; inhibition, % at 7 µM; actives 0.62% (n = 370,000);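 active = inhibition above a per-campaign cutoff equal to the mean of compounds falling between control-based bounds plus 3 SD, cut at about 20% in these data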
aDG glyco up: activators of alpha-DG glycosylation, primary screen, uHTS, Pro5-aDG cells, AlphaScreen; alpha-DG glycosylation AlphaScreen (IIH6); 0% Pro5, 100% B10-LARGE cell signal; activation, % at 10 µM; actives 0.22% (n = 360,000); AID 624168, 2012;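 active = activation of at least 8% versus controls, or a plate z-score of at least 8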;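 also: Pro5 are CHO cells carrying HIG-tagged alpha-DG that lacks glycosylation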
Hits are given with their value; – = inactive; · = no result given; ! = not active in a repeat.

SMILES | FAS TE block | ADAM17 inh | GRIN3A LBD mod | ADAM10 inh | aDG glyco up
COc1cc(/C=N/NC(=O)c2cccc(S(=O)(=O)N3CCCC3)c2)ccc1O | – | – | 14.8 | – | –
O=C(Nc1nnc([C@H]2C[C@H](O)[C@@H](CO)O2)s1)Nc1ccc(F)cc1F | – | – | · | – | –
Cc1ccccc1OCC(=O)NCC(=O)N/N=C/c1cccc([N+](=O)[O-])c1 | · | – | · | – | ·
O=C(/C=C/c1cccs1)Nc1ccc([N+](=O)[O-])cc1 | – | – | 26 | – | –
CN(C)S(=O)(=O)c1ccc(Cl)c(NC(=O)CN2C(=O)NC3(CCc4ccccc43)C2=O)c1 (configuration not stated) | – | – | – | – | –
O=C(CCN1C(=O)c2ccccc2S1(=O)=O)Nc1ccc(Cl)cc1 | – | – | – | – | –
Cc1ccc(NC(=O)Nc2cccc(Cl)c2)c(C(=O)O)c1 | – | – | 12.2 | – | –
O=C(NCc1n[nH]c(=S)n1-c1ccc(Br)cc1)c1cccs1 | – | – | – | – | –
COc1ccc(C(=O)NCc2nnc(SCC(=O)NCc3ccc(F)cc3)o2)cc1 | – | – | 11 | – | –
CCN(C(=O)COC(=O)c1cc2c(s1)CCC(C)C2)c1c(N)n(Cc2ccccc2)c(=O)[nH]c1=O (configuration not stated) | – | – | – | – | –
CCOC(=O)/C(C#N)=C(C)/C=C1\Sc2ccccc2N1CC | – | – | – | – | –
CCNC(=O)N1C(=O)C2(OCCO2)c2ccccc21 | – | – | – | – | –
CNC(=O)NC(=S)NC(=O)c1cccc(Cl)c1 | – | – | – | – | –
CCOc1ccc(NC(=O)/C=C/c2ccccc2)c([N+](=O)[O-])c1 | – | – | 15.5 | – | –
C=CCN1C(=O)[C@@H]2Cc3c([nH]c4ccccc34)C(c3ccc(O)cc3)N2C1=S (some centres not stated) | – | · | 21 | · | –
COc1ccc(/C=N/NC(=O)c2cc(-c3ccc4c(c3)OCO4)n[nH]2)cc1OC | – | – | 25.3 | – | –
COc1cccc(-c2cc(C(=O)N3N=C(C)CC3(O)C(F)F)c3ccccc3n2)c1 (configuration not stated) | – | – | – | – | –
COc1ccccc1C(=O)NNC(=O)CCC(=O)NCc1ccccc1 | – | – | 11.7 | – | –
O=C(CCc1ccccc1)NC(NC(=S)Nc1ccc(Cl)cc1)C(Cl)(Cl)Cl (configuration not stated) | – | – | 27 | – | –
Cc1nonc1NC(=O)CSc1nnc(-c2ccoc2C)n1C | – | – | 20.1 | – | –
O=C(CSc1ccc(C(F)(F)F)cc1[N+](=O)[O-])Nc1ccc2ccccc2c1 | – | – | 34.5 | – | –
O=C1c2cccc(NCCCNCCO)c2C(=O)c2cccc(NCCCNCCO)c21 | – | – | – | – | –
O=C1Nc2cc(C(=O)NCCN3CCCCCC3)ccc2S/C1=C\c1ccccc1 | – | – | – | – | –
O=C(Nc1ccc(Cl)cc1)Nc1cccc2nsnc12 | – | – | 21 | – | –
O=[N+]([O-])c1ccc(SCCc2ccncc2)cc1 | – | – | 11! | – | –
SMILES | FAS TE block | ADAM17 inh | GRIN3A LBD mod | ADAM10 inh | aDG glyco up
Cc1ccc(-c2c(C(=O)N/N=C/c3c[nH]c4ccccc34)nnn2-c2nonc2N)cc1 | – | – | 26 | – | –
N#CC1CC(c2ccc([N+](=O)[O-])cc2)=NN1c1ccc([N+](=O)[O-])cc1 (configuration not stated) | – | – | 19.6 | – | –
COCCCNC(=O)c1cc2cc(Br)ccc2oc1=O | – | – | – | – | –
C=CC[C@@H](CC(=O)N(CCO)Cc1ccccc1)C(=O)N[C@@H](COC(=O)[C@H](CC=C)CC(=O)OC(C)(C)C)Cc1c[nH]c2ccccc12 | – | 22 | – | 35 | –
CCOc1ccc(NC(=O)CN(C)C(=O)C2CC2C)cc1OCC (configuration not stated) | – | – | – | – | –
O=C(N/N=C/c1ccc(O)cc1)c1[nH]c2ccc(Br)cc2c1-c1ccccc1 | – | – | 29 | – | –
COc1ccc(NS(=O)(=O)c2ccc(C)c(C(=O)N3CC(C)OC(C)C3)c2)cc1 (configuration not stated) | – | – | 11 | – | –
COC(=O)c1ccc(N=C2SCC(=O)N2C)cc1 | – | – | – | – | –
COc1ccc(CN(C2CC2)S(=O)(=O)c2ccccc2Br)cc1 | – | – | 12.7 | – | –
COc1cc(/C=N/NC(N)=S)ccc1OCc1ccc(C)cc1 | – | – | 25 | – | –
CCOC(=O)c1cnc(-c2ccccc2)nc1Oc1cccc(Cl)c1 | – | – | 14 | – | –
CC(C)=CCCC1(C)C=Cc2c(c(C)cc3c2[nH]c2cc(O)ccc23)O1 (configuration not stated) | – | – | 19 | – | –
COc1cc(/C=N/NC(=O)c2ccncc2)ccc1OCC(=O)Nc1ccc(C)c(C)c1 | – | – | 12 | – | –
CCCc1c(C(=O)N/N=C/C(C)=C/c2ccco2)nnn1-c1nonc1N | – | – | 15.7 | – | –
O=C(N/N=C/c1ccc(F)cc1)c1cc(-c2ccc3c(c2)OCO3)n[nH]1 | – | – | 29.2 | – | –
CC(=O)[C@@]1(O)Cc2c(O)c3c(c(O)c2[C@H](O[C@H]2C[C@H](N)[C@H](O)[C@H](C)O2)C1)C(=O)c1ccccc1C3=O | – | – | · | – | –
CCCOc1ccc(C(F)(F)F)cc1NC(=O)C1CC(=O)N(Cc2ccco2)C1 (configuration not stated) | – | – | – | – | –
Fc1ccc(CSc2ccc3nnc(-c4cccnc4)n3n2)cc1 | – | – | – | – | –
O=C(O)Cn1cc(/C=C2/NC(=O)N(c3ccc(Cl)cc3)C2=O)c2ccccc21 | – | – | – | – | –
Cc1ccc(N=c2oc3cc(O)ccc3cc2C(N)=O)cc1 | – | – | – | – | –
CCn1cc(CNC(=O)c2cc(COc3ccc(F)cc3Cl)on2)cn1 | – | – | 116 | – | –
COc1ccc2oc(C(=O)OCC(=O)Nc3cc(S(=O)(=O)N4CCOCC4)ccc3C)c(C)c2c1 | – | – | · | – | –
COc1ccc(OC)c(S(=O)(=O)Nc2cccc(-c3ccc(N4CCCCCC4)nn3)c2)c1 | – | – | – | – | –
COc1cc2c(C(=O)NCc3ccccn3)cn(CC(C)C)c(=O)c2cc1OC | – | – | – | – | –
Oc1cccc(-c2nc3ccc4ccccc4c3c3c2CCC3)c1 | – | – | 12 | – | –
SMILES | FAS TE block | ADAM17 inh | GRIN3A LBD mod | ADAM10 inh | aDG glyco up
O=C(Cn1ncc2c(=O)oc3ccccc3c21)NC1CC1 | – | – | – | – | –
O=C(C=Cc1cccc(O)c1)c1ccccc1O | – | – | – | – | –
O=C(CSc1nc(N2CCOCC2)nc(N2CCOCC2)n1)Nc1cccc(C(F)(F)F)c1 | – | – | – | – | –
COc1cc2c(cc1OC)C1(CCCC1)C(N)=C2C#N | – | – | 11 | – | –
COc1ccc(/C=N/NC(=O)c2cc3c(ccc4ccccc43)o2)cc1OC | – | – | 20 | – | –
Fc1ccccc1N=C1NN=C(c2ccccc2)CS1 | – | – | 13 | – | –
Cc1ccc(C(=O)OCC(=O)NCc2ccco2)cc1S(=O)(=O)N1CCOCC1 | – | – | – | – | –
COC(=O)c1cn[nH]c1NC(=S)Nc1ccc(Cl)c(Cl)c1 | – | – | 11 | – | –
